Platelet DG rel: platelet dense granule release activity | hit rate 0.22% among 300,000 | AID 1663 | human platelet-rich plasma, SFLLRN dense granule ATP release, luminescence | inhibition, %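 (compounds screened at 7.5 µM in platelet-rich plasma)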;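 active = mean replicate score, as percent of positive control, at or above 50; inconclusive = mean below 50 but at least one replicate at or above 50; inactive = mean and every replicate below 50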
HSF-1 act: increases HSF-1 driven luciferase reporter signal | hit rate 1.7% among 300,000 | AID 504408 | NIH3T3-HGL HSF-1 luciferase reporter, MG132, 8 h; 100% = twice DMSO control signal | activation, % at 9 µM;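 active = mean replicate activation of at least 50% with a set share of replicates each reaching 50%; inconclusive = only one of those two conditions met; inactive = mean below 50% and too few replicates reaching it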
dFosB act-1: mouse delta FosB homodimer activation | P13346 | purified delta FosB, TAMRA-CDK5 oligo fluorescence polarization; percent of positive-control signal above neutral wells | activation, % at 25 µM | hit rate 0.99% among 340,000 | AID 493131;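 active = mean activation above about 17%, with every replicate also reaching it, limit read from the data, passing the limit was not always enough; inconclusive = only one of the two conditions met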
Target sequence (P13346 whole entry, looked up): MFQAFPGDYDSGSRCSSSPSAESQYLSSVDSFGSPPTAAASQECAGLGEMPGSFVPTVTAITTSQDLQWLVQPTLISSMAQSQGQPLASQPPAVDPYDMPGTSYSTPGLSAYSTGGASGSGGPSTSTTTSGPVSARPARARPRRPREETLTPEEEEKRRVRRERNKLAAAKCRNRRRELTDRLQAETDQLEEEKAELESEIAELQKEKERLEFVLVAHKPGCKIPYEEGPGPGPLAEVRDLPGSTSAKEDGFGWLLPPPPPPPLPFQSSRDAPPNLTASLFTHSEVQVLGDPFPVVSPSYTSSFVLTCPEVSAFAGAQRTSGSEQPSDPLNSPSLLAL
MPTP inh: permeability transition pore inhibition; isolated mouse mitochondria, Ca2+ swelling absorbance, 30 min; inhibition, % at 10 µM; hit rate 1.4% among 360,000; AID 602449;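 active = inhibition of 50% or more, scaled per plate between neutral and stimulator controls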
HSF1 inhib: HSF1 inhibition. AID 2098. hit rate 0.77% among 300,000. NIH3T3-HGL HSE-luciferase, MG132-induced, luminescence 8 h; active compounds read low. activity change, negative = inhibition, % at 7.5 µM (by protocol);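 active = more than half of replicate wells show activity change below -50%, luminescence cut by over half; inconclusive = some wells, but at most half, below -50%; inactive = no replicate well below -50%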;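 note: luciferase reports HSF-1 transcriptional activity via heat shock element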
HSP90 inh: inhibitors of HSP90 luciferase refolding in rabbit reticulocyte lysate. hit rate 0.91% among 290,000. luciferase refolding luminescence, 3 h. inhibition, % at 5.6 µM;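 active = inhibition above the screen-wide mean plus 3 SD, computed separately per campaign, cut at about 16% in these data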;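 note: inhibitors lower the luminescence because luciferase stays unfolded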
dFosB act-2: activators of mouse delta FosB homodimer DNA binding; purified delta FosB, TAMRA-CDK5 oligo fluorescence polarization; normalised: neutral wells 0, positive control 100; 2,400 tested, under 10 active; activation, % at 24.9 µM; shares compounds with dFosB act-1;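 active = highest replicate activation at or above 34% and every replicate reaching that threshold; inconclusive = meets only one of the two criteria; inactive = meets neither criterion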;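 note: higher polarization means more probe DNA bound by delta FosB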
Of the large screens only hits and unclear results are named; the others gave an inactive call (follow-up assays come after a bar, where shown). Most compounds without a hit are left out; they make up all but 4.9% or so of the library.

Cc1nn(CCCC(=O)Nc2cc(Oc3ccc(F)cc3)cc([N+](=O)[O-])c2)c(C)c1[N+](=O)[O-]	none
Cc1cccc(OCCOC(=O)CN2C(=O)NC3(CCCC3)C2=O)c1	none (no result: HSP90 inh)
COc1ccc2cc3c(N)nn(C(=O)c4cccc(F)c4)c3nc2c1	dFosB act-1 51 | dFosB act-2 inactive
COc1ccc(C(=O)Nc2ccccc2C(=O)NC(Cc2ccc(O)cc2)C(=O)NNC(=O)c2ccccc2Cl)cc1 (configuration not stated)	dFosB act-1 42 | dFosB act-2 inactive
O=C(COc1ccccc1Cl)Nc1cc(Cl)ccc1O	dFosB act-1 22 | dFosB act-2 inactive
Cc1cn(-c2cc(NC(=O)c3ccc(C)c(NC(=O)c4cccc(-c5cn[nH]c(=O)c5)c4)c3)cc(C(F)(F)F)c2)cn1	dFosB act-1 41.3 | dFosB act-2 inactive
COc1ccc(/C=C/C(=O)NC(=S)Nc2ccccc2)cc1OC	dFosB act-1 33 | dFosB act-2 inactive
Cc1nc([N+](=O)[O-])c(SCC(N)=O)n1Cc1ccccc1	none
CSc1ncnc2c1ncn2CCCN(C)CCc1ccccn1	none (no result: Platelet DG rel, HSF-1 act, dFosB act-1, HSF1 inhib, HSP90 inh)
Cn1c(=O)n(C)c2cc(S(=O)(=O)NCc3ccco3)ccc21	none
Cc1ccccc1-c1cnc2c(c1)C(=O)N([C@H](C)CO)C[C@@H](C)[C@H](CN(C)C(=O)c1ccncc1)O2	none (no result: Platelet DG rel, HSF-1 act, dFosB act-1, HSF1 inhib, HSP90 inh)
CC[C@@H](C)[C@@H]1CN([C@@H](C)CN2CCC[C@H]2CN2C(N)=NC[C@@H]2Cc2ccccc2)C(=N)N1CCc1ccc(Cl)c(Cl)c1	dFosB act-1 22.8 (no result: Platelet DG rel, HSF-1 act, HSF1 inhib, HSP90 inh) | dFosB act-2 inactive
COc1cc(/C=C(\C#N)c2nc3ccccc3[nH]2)ccc1OC(=O)c1ccco1	dFosB act-1 27 | dFosB act-2 inactive
C#CCOCCOCCOCCNc1nc(N2CCN(C(=O)[C@H](CCCCN)n3cc([C@@H](N)[C@H](C)CC)nn3)CC2)nc(N2CCN(C(=O)[C@H](CCC(=O)O)n3cc([C@@H](N)CCSC)nn3)CC2)n1	none (no result: Platelet DG rel, HSF-1 act, HSF1 inhib, HSP90 inh)
CNC(=O)c1ccc(-c2ccc(Cl)c(Cl)c2)s1	dFosB act-1 21 | dFosB act-2 inactive
O=C(OCc1ccc2c(c1)OCO2)c1ccc(S(=O)(=O)N2CCCCC2)cc1	dFosB act-1 35 | dFosB act-2 inactive
O=C(Nc1ccc2c(c1)C(=O)NC2=O)c1ccc(Cl)s1	dFosB act-1 54 | dFosB act-2 inactive
NC(=O)CC(NC(=O)Cc1ccc(Br)cc1)c1ccc(NCc2ccc(F)c(F)c2)c([N+](=O)[O-])c1 (configuration not stated)	dFosB act-1 52 (no result: HSP90 inh) | dFosB act-2 inactive
COc1ccc([C@@H]2C[C@H](c3ccccc3)Oc3cc(C)cc(C)c32)cc1	none (no result: HSP90 inh)
Clc1ccc2[nH]c3c(NCCCN4CCOCC4)ncnc3c2c1	dFosB act-1 22 | dFosB act-2 inactive
O=C(Nc1cccnc1)c1cccc(S(=O)(=O)N2CCc3ccccc32)c1	none
Cc1cc(Nc2ccc3c(c2)OCCO3)c2cccc(C)c2n1	dFosB act-1 30.6 | dFosB act-2 inactive
Cn1c2ccccc2c2cnn(CC(=O)Nc3ccc(Cl)cc3)c(=O)c21	dFosB act-1 26 | dFosB act-2 inactive
COC(=O)c1ccc(/C=C2\Oc3ccccc3NC2=O)cc1	dFosB act-1 33.1 | dFosB act-2 inactive
O=C1Nc2ccccc2O/C1=C\c1c(F)cccc1Cl	dFosB act-1 24.7 | dFosB act-2 inactive
CC(=O)NC(c1ccccc1)c1nc(-c2cccc(CO)c2)cs1 (configuration not stated)	none (no result: Platelet DG rel, HSF-1 act, dFosB act-1, HSF1 inhib, HSP90 inh)
COC(=O)[C@@]12C[C@@H](CC(=O)NCc3cccc(C(F)(F)F)c3)C(=O)N(Cc3ccc4c(c3)OCO4)C1=CCC(C)(C)C2	none (no result: Platelet DG rel, HSF-1 act, dFosB act-1, HSF1 inhib, HSP90 inh)
CN1CCN(S(=O)(=O)c2ccc(Sc3nc4ccccc4[nH]3)c3nsnc23)CC1	dFosB act-1 40 | dFosB act-2 inactive
Cc1cccc(NC(=O)c2cc(S(=O)(=O)N3CCc4ccccc43)cn2C)c1C	dFosB act-1 40.1 | dFosB act-2 inactive
COc1cc(NC(=O)COc2ccc([N+](=O)[O-])cc2)ccc1NC(=O)c1ccco1	none (no result: Platelet DG rel, HSF-1 act, dFosB act-1, HSF1 inhib, HSP90 inh)
O=C1CC[C@@H](C(=O)O)N1	none (no result: Platelet DG rel, HSF-1 act, HSF1 inhib, HSP90 inh)
CCc1ccc(NC(=O)Cn2nnc(C(=O)NCCc3ccc(OC)c(OC)c3)c2N)cc1	dFosB act-1 83 | dFosB act-2 inactive
Cc1ccc(C(C)NC(=O)c2cc3ccccc3oc2=O)cc1C (configuration not stated)	none
CCc1ccc(C(=O)N/N=C(\C)c2cccnc2)s1	none
